Hits are enriched below; roughly 21% of the tested compounds scored in any of these assays.
Cycloheximide cs = counter-screen hit for Shiga toxin inhibitors, cycloheximide; AID 2314; cell reporter, cycloheximide protein synthesis inhibition counterscreen; max response, %; 300,000 tested, 12% active; in the data active = max response mostly above about 13%, no sharp cut-off; inactive = mostly below about 14%; note: read at 38.3 µM for the half of the compounds with a filed dose; 0% is about no effect
NS1 inh = blocks influenza NS1 protein function; AID 2326; Potency, µM (titrated, usually from 46.1 µM), inactives show at the highest dose activity, positive = more growth; 270,000 tested, 0.4% active; calls by dose curve; note: potency is the fitted concentration of half-maximal effect; actives are rising curves; nearly all actives have a fitted effect of over 50% in size
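S. cerevisiae expressing influenza A NS1, grown in glucose, washed, then diluted 1:100 into pH 6.0 -URA galactose medium with 23 nl compound. Growth recovery read as OD600; NS1-free strain serves as control.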
FBPA Giardia inh = inhibitors of Giardia lamblia fructose-1,6-bisphosphate aldolase. purified Giardia FBPA. 290,000 tested, 0.71% active. Potency, µM (top dose mostly 59.6 µM), for inactives: at the highest dose activity, negative = inhibition, most hits filed as inhibitors. AID 2451; note: potency is the fitted concentration of half-maximal effect; % is set by controls: 0 for no effect and ±100 for the full control effect; nearly all actives have a fitted effect of over 55% in size
Target sequence (A8B2U2 whole entry, looked up): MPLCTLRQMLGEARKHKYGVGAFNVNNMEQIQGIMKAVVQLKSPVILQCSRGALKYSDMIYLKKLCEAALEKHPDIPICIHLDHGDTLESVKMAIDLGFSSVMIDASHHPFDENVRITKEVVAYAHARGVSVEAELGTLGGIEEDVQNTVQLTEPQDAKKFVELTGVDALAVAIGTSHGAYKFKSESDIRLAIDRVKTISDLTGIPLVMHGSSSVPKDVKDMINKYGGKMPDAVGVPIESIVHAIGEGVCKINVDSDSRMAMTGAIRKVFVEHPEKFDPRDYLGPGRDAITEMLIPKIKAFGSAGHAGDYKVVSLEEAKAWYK
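Giardia FBPA (40 nM reagent) was preincubated 10 min at RT with compound (up to 57.5 uM final), then substrate plus GAPDH/TPI/NAD/arsenate coupling system with diaphorase/resazurin was added; resorufin fluorescence (525/598 nm) was read after 20 min.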
Pf growth 48h = inhibits P. falciparum growth in the first generation, 48 h; P. falciparum luciferase growth in erythrocytes, 48 h; 310,000 tested, 5.9% active; Potency, µM (top dose mostly 28.7 µM), inactives show at the highest dose activity change, negative = inhibition, most hits filed as inhibitors; note: potency is the fitted concentration of half-maximal effect; % is set by controls: 0 for no effect and ±100 for the full control effect
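Cell-based growth assay: transgenic P. falciparum expressing firefly luciferase, cultured in red cells within RPMI 1640 containing 0.5% w/v Albumax, 24 mM bicarbonate and gentamycin. A drop in luciferase activity indicates inhibition.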
Shiga inhibitor = Shiga toxin inhibition; Vero cells, Shiga toxin protein synthesis inhibition reporter; inhibition, % at 38.7 µM; 290,000 tested, 9.2% active; AID 2315; in the data active = inhibition mostly above about 28%, no sharp cut-off; inactive = mostly below about 43%; note: 0% is about no effect
Pf growth 96h = inhibits malaria parasite growth, 96 h; P. falciparum luciferase reporter growth, 96 h; Potency, µM (doses to about 28.7 µM), inactives show at the top dose activity change, negative = inhibition, actives largely listed as inhibitors; 320,000 tested, 6.9% active; AID 504834; note: potency is the fitted concentration of half-maximal effect; % is set by controls: 0 for no effect and ±100 for the full control effect
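Parasite growth measured via integrated firefly luciferase reporter in P. falciparum. Infected erythrocytes at 2% hematocrit, 0.05% parasitemia final were treated 96 hours at 37 C under 5% CO2, and luminescence was read.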
* hit, by the source's call; u = inconclusive; x = no result given; [ ] = remark or other dose. Unless noted, calls come from the whole dose curve; as a rule, active = well fitted curve in the direction sought with a large enough effect; inconclusive = small, poorly fitted or top-dose-only effect, or another doubt; inactive = no such curve, though single readings can be large; an effect the other way counts as inactive or inconclusive.

SMILES	Cycloheximide cs	NS1 inh	FBPA Giardia inh	Pf growth 48h	Shiga inhibitor	Pf growth 96h
COc1cccc(CN(C(=O)c2cc3ccccc3oc2=O)C2CCS(=O)(=O)C2)c1 (stereo not given)	42*	u	6%	1%	79*	6.6µM*
CCC1=Nc2cc(C(=O)O)ccc2Sc2ccccc21	-2	19%	22%	9%	-18	u
CCCC/C=C/C(NC(=O)OCc1ccccc1Cl)c1ccccc1 (stereo not given)	x	x	5%	x	x	x
Cc1nc2cnc(Oc3cccc(Cl)c3)nc2n(CCC#N)c1=O	x	x	-2%	x	x	x
Cc1nnc(NC(=O)c2ccc(F)c(S(=O)(=O)N3CCCCC3)c2)s1	-2	-17%	-4%	2%	-5	u
Cc1c(C)c2ccc(OCC(=O)N(C)C3CCS(=O)(=O)C3)c(C)c2oc1=O (stereo not given)	-2	-11%	x	u	-7	u
O=C(CN1CCC(NC(=O)c2ccccc2F)CC1)NCc1ccc(F)cc1	-3	6%	4%	13µM*	18	x
O=C(Cn1cnc2ccccc2c1=O)Nc1nc2ccccc2s1	-2	5%	1%	30%	15	32%
COc1ccc(C2CC(c3ccccc3)=NN2c2ccccc2)c(C(=O)O)c1OC (stereo not given)	1	x	5%	-17%	-4	-12%
O=C(NCC1CCCO1)C1CCN(S(=O)(=O)c2cc(Cl)ccc2Cl)CC1 (stereo not given)	-4	4%	0%	-5%	-1	-1%
CCCC1NC(=S)N(C2CCCCC2)C1=O (stereo not given)	-2	6%	2%	0%	-14	2.9µM*
CCOC(=O)c1cnc2c(ccc3ccccc32)c1Cl	21*	-9%	3%	u	121*	1%
CC1CC(Cl)CCC1C(=O)OC(C)(C)C (stereo not given)	x	x	-1%	x	x	x
COc1ccc(CN2CCCC(CNC(=O)c3ccc(F)cc3)C2)c(F)c1 (stereo not given)	5	-2%	0%	-25%	24	1.9µM*
O=C1/C(=C/c2ccco2)CCc2ccccc21	77*	-2%	-25%	338%	61*	u
O=C(Cc1ccc(Cl)c(Cl)c1)Nc1cccc(S(=O)(=O)N2CCOCC2)c1	4	x	-2%	u	-5	u
O=C(O)CCNC(=O)c1ccc(N=Nc2ccc(O)c(C(=O)O)c2)cc1	x	x	x	1%	x	16%
COc1ccc(Cn2c(=O)sc3ccccc32)cc1	1	u	24%	5%	-1	x
CCOC(=O)c1cnc(-n2nc(C)cc2C)nc1NNc1ncc(-c2ccccc2)cn1	-1	11%	-20%	3.3µM*	16	1.7µM*
Oc1ccc(/C=N/Nc2ccc(Cl)nn2)cc1O	39*	8%	u	31%	36	u
O=C(NCCCN1CCOCC1)c1cc(-c2ccc(F)cc2)nc2ccccc12	x	x	x	-15%	x	6%
Cc1c(O)c(CN2CCCCC2)cc2c1oc(=O)c1ccccc12	-1	-15%	1%	0.33µM*	24	0.47µM*
COc1ccccc1-c1nnc(SCC(=O)NNC(=O)c2ccccc2F)n1C	x	x	x	16%	x	30%
CCOC(=O)c1sc(NC(=O)CSC(=S)N2CCN(C)CC2)nc1C	8	3%	-9%	8.3µM*	26	u
CC1CCN(C(=O)CCCC(=O)N2CCC(C)CC2)CC1	19	5%	x	8%	24*	u
SMILES	Cycloheximide cs	NS1 inh	FBPA Giardia inh	Pf growth 48h	Shiga inhibitor	Pf growth 96h
O=C(NC(NCc1cccnc1)C(Cl)(Cl)Cl)c1cccc2ccccc12 (stereo not given)	0	-12%	-1%	-24%	-5	-22%
Cc1ccccc1[C@@]1(C)ON(c2ccccc2C(F)(F)F)C1=O	x	x	x	1.7µM*	x	1µM*
CSCC[C@H](N)C(=O)N[C@@H](CCCN=C(N)N)C(=O)N[C@@H](Cc1ccccc1)C(=O)N[C@@H](Cc1ccccc1)C(=O)N[C@H](C(=O)O)C(C)C	-9	x	3%	x	-10	x
O=C(Nc1nnc(SCCC2OCCO2)s1)C1CC(=O)N(c2ccc(F)cc2)C1 (stereo not given)	4	29%	x	u	-2	10µM*
O=C(NCCc1ccccc1)C(=O)c1c(-c2ccccc2)[nH]c2ccccc12	-3	-6%	0%	-29%	-17	5.2µM*
Cc1ccc(CNC(=O)CCC(=O)c2cccs2)cc1	-2	1%	6%	x	-2	21%
COc1ccc(-n2c(/C=C3\C(=O)N(C)c4ccccc43)nc3ccccc3c2=O)cc1	-3	-6%	-3%	6.6µM*	-10	12µM*
O=C(CC(Nc1ccccc1)c1ccc(F)cc1)c1ccccc1 (stereo not given)	73*	13%	-3%	10%	56*	2.6µM*
COc1ccc(CN(C)C(=O)c2oc3ccccc3c2CSC)cc1F	-6	-17%	-1%	3%	-5	-1%
CCOc1ccc(N2C(=O)Nc3ccc(Br)cc3C2(O)C(=O)NCCN(C)C)cc1 (stereo not given)	-2	-3%	5%	-8%	2	1.9µM*
CCn1c(C)nc2cc(C(=O)N/N=C(\C)c3ccc(OC)cc3O)ccc21	-2	x	4%	u	3	u
O=C(NCC(=O)N1CCOCC1)c1ccc(Cl)cc1	18*	8%	x	34%	35	6%
Cc1cc(NC(=O)/C=C/c2ccccc2Cl)no1	23*	-8%	4%	u	67*	u
c1c2c(cc3sc(N4CCOCC4)nc13)OCCO2	14*	-4%	0%	-5%	48	u
COc1ccc(/C=N/Nc2cc(N3CCCC3)nc(N3CCCC3)n2)cc1	18	x	u	u	21	u
CS(=O)(=O)c1ccc(-c2csc(N3CCC(C(N)=O)CC3)n2)cc1	x	x	x	5%	x	0%
CC(C)(C)NCC(O)COc1cccc2c1CCC(=O)N2 (stereo not given)	x	x	x	2%	x	3%
CC(=O)c1ccc(NC(=O)c2ccc([N+](=O)[O-])o2)cc1	34*	-117%	-11%	-11%	98*	3%
CCC1(COC(=O)Nc2cccc(Cl)c2)COC1	22*	-44%	-3%	54%	51	16%[5.75 µM]
Nc1c(C(=O)Nc2ccc(Br)cc2)sc2nc(-c3ccncc3)ccc12	17	x	x	x	18	x
CC1CCC(C(C)C)C(=O)C1 (stereo not given)	x	x	2%	-1%	x	-11%
CNCCCCc1cnc(C)c2[nH]c3ccccc3c12	x	x	-5%	x	x	x
O=C(O)C(Cc1ccc2c(c1)oc1ccccc12)NCP(=O)(O)O (stereo not given)	10	x	u	x	-13	x

Bioassay records as filed in PubChem BioAssay.
